The target in test [1] is T1, Tyrosine-protein kinase receptor TYRO3 (Homo sapiens) (UniProt Q06418).
T1 sequence (whole entry): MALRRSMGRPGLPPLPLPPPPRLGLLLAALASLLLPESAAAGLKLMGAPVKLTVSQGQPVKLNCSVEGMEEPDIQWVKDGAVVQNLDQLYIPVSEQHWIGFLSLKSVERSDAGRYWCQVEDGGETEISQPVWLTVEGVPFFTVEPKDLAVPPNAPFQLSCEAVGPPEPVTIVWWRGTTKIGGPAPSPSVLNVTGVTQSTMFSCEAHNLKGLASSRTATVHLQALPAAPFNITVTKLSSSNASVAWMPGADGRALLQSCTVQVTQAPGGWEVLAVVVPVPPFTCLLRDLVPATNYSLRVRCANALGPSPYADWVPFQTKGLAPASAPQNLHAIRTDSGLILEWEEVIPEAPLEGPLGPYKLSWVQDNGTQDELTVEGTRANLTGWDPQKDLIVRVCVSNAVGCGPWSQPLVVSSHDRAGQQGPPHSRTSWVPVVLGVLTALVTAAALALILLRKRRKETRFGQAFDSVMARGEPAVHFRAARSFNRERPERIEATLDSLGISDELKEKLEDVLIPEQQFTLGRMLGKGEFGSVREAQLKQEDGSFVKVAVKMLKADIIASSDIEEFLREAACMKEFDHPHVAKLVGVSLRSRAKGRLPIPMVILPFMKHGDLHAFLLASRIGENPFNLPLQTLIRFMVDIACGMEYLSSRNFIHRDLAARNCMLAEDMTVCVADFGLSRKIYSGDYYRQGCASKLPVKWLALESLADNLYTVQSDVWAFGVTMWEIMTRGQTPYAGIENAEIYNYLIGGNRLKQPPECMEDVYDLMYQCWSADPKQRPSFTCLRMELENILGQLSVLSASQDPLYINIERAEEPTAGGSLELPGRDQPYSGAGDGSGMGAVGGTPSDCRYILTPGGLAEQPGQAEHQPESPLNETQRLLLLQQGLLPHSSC
To be noted: at 1 µM.

For test [2], the target named is Tyrosine-protein kinase Yes (Homo sapiens) (UniProt P07947). To be noted: at 0.1 µM.
For test [3] the target is unchanged. Conditions: at 1 µM.
Test [4] has as its target T2, Tyrosine-protein kinase ZAP-70 (Homo sapiens) (UniProt P43403).
T2 sequence (whole entry): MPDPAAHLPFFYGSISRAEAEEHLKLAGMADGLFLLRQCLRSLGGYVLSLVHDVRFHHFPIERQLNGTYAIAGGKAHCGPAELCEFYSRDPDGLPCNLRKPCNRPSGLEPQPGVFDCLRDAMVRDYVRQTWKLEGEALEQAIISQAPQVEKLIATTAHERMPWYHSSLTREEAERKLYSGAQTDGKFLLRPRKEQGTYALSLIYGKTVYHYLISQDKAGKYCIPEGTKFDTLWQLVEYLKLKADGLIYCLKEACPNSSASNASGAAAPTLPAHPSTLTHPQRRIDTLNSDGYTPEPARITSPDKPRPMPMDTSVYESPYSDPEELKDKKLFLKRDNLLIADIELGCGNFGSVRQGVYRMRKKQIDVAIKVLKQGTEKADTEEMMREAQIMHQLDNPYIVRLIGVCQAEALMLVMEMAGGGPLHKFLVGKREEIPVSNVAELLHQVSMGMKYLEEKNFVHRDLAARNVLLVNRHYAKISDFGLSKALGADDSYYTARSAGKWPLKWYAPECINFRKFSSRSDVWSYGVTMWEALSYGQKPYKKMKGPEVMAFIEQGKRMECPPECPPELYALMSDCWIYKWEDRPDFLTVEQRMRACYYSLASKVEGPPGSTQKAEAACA
Conditions: at 0.1 µM.

For test [5], the target named is T2, Tyrosine-protein kinase ZAP-70 (Homo sapiens). Conditions: at 1 µM.
Test [6] concerns the target Serine/threonine-protein kinase B-raf (Homo sapiens) (UniProt P15056). Conditions: at 0.1 µM.
For test [7] the target is unchanged. To be noted: at 1 µM.
Test [8] deals with Serine/threonine-protein kinase B-raf (Homo sapiens), P15056 [V600E]. To be noted: at 0.1 µM.
Test [9] has the same test system. Conditions: at 1 µM.
The target in test [10] is RAF proto-oncogene serine/threonine-protein kinase (Homo sapiens) (UniProt P04049). Conditions: at 0.1 µM.
The target is the same in test [11]. Conditions: at 1 µM.
In test [12] the target is T3, Interleukin-1 receptor-associated kinase 4 (Homo sapiens) (UniProt Q9NWZ3).
T3 sequence (whole entry): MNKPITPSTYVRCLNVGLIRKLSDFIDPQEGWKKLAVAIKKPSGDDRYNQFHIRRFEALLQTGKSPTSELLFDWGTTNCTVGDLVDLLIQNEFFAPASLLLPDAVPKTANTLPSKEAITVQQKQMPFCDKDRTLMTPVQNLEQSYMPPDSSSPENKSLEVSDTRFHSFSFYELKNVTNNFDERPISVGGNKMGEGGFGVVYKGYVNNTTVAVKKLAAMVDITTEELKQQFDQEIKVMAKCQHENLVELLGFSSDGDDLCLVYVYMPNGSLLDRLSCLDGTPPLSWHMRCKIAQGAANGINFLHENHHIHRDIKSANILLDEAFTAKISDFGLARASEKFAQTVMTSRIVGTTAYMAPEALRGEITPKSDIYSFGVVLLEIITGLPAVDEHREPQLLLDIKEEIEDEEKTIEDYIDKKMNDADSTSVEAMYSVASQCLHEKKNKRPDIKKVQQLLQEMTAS
Conditions: at 0.1 µM.

In test [13] the target is T3, Interleukin-1 receptor-associated kinase 4 (Homo sapiens). To be noted: at 1 µM.
Test [14] deals with Leucine-rich repeat serine/threonine-protein kinase 2 (Homo sapiens) (UniProt Q5S007). Conditions: at 0.1 µM.
For test [15] the target is unchanged. Conditions: at 1 µM.
Test [16] has as its system Leucine-rich repeat serine/threonine-protein kinase 2 (Homo sapiens), Q5S007 [G2019S]. To be noted: at 0.1 µM.
For test [17] the test system is unchanged. Conditions: at 1 µM.

We go through seven compounds from ChEMBL document CHEMBL1961873, “Compounds: GSK PKIS; Assays: Nanosyn kinase panel” (2012).

What is called inhibition is the drop in the measured response relative to a control, in per cent.

Sequence of Serine/threonine-protein kinase B-raf (Homo sapiens), P15056 [V600E] (P15056 whole entry V600E): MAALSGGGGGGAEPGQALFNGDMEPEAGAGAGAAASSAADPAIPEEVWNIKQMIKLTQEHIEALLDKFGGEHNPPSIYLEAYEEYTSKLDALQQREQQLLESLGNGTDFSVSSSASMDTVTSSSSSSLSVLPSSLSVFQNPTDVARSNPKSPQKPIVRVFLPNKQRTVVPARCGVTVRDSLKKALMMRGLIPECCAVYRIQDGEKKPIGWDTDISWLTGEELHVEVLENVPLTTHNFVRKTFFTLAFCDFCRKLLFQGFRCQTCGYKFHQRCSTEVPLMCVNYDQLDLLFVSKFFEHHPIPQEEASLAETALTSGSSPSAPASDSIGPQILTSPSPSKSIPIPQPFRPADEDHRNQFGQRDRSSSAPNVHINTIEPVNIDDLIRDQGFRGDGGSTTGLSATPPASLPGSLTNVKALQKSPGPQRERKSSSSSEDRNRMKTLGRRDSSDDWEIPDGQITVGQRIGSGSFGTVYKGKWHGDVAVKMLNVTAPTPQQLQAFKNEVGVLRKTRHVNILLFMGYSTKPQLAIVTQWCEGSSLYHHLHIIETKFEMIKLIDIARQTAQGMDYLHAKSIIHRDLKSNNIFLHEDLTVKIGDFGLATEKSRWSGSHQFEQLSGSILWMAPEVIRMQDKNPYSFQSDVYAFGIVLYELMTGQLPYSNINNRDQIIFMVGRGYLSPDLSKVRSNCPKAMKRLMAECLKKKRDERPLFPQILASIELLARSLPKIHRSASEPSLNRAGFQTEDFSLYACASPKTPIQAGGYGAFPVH
Sequence of RAF proto-oncogene serine/threonine-protein kinase (Homo sapiens) (P04049 whole entry): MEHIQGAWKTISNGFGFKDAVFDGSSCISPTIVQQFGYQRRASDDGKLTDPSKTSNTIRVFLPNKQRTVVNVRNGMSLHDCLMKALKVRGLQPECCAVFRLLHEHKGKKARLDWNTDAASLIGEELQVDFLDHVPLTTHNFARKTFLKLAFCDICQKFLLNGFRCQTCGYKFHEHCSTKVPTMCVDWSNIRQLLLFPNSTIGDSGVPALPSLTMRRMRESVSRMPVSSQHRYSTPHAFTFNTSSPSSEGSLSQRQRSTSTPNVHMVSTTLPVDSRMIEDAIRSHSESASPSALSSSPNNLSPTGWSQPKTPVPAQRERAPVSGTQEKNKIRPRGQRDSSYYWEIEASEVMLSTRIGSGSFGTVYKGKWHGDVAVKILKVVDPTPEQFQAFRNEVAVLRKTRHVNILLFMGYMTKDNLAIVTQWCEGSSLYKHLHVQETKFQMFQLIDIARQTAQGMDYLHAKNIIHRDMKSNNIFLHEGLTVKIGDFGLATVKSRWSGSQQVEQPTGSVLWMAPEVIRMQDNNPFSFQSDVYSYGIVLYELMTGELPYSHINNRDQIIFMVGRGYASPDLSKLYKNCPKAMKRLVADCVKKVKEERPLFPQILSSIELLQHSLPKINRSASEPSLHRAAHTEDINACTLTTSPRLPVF
Sequence of Leucine-rich repeat serine/threonine-protein kinase 2 (Homo sapiens) (Q5S007 whole entry): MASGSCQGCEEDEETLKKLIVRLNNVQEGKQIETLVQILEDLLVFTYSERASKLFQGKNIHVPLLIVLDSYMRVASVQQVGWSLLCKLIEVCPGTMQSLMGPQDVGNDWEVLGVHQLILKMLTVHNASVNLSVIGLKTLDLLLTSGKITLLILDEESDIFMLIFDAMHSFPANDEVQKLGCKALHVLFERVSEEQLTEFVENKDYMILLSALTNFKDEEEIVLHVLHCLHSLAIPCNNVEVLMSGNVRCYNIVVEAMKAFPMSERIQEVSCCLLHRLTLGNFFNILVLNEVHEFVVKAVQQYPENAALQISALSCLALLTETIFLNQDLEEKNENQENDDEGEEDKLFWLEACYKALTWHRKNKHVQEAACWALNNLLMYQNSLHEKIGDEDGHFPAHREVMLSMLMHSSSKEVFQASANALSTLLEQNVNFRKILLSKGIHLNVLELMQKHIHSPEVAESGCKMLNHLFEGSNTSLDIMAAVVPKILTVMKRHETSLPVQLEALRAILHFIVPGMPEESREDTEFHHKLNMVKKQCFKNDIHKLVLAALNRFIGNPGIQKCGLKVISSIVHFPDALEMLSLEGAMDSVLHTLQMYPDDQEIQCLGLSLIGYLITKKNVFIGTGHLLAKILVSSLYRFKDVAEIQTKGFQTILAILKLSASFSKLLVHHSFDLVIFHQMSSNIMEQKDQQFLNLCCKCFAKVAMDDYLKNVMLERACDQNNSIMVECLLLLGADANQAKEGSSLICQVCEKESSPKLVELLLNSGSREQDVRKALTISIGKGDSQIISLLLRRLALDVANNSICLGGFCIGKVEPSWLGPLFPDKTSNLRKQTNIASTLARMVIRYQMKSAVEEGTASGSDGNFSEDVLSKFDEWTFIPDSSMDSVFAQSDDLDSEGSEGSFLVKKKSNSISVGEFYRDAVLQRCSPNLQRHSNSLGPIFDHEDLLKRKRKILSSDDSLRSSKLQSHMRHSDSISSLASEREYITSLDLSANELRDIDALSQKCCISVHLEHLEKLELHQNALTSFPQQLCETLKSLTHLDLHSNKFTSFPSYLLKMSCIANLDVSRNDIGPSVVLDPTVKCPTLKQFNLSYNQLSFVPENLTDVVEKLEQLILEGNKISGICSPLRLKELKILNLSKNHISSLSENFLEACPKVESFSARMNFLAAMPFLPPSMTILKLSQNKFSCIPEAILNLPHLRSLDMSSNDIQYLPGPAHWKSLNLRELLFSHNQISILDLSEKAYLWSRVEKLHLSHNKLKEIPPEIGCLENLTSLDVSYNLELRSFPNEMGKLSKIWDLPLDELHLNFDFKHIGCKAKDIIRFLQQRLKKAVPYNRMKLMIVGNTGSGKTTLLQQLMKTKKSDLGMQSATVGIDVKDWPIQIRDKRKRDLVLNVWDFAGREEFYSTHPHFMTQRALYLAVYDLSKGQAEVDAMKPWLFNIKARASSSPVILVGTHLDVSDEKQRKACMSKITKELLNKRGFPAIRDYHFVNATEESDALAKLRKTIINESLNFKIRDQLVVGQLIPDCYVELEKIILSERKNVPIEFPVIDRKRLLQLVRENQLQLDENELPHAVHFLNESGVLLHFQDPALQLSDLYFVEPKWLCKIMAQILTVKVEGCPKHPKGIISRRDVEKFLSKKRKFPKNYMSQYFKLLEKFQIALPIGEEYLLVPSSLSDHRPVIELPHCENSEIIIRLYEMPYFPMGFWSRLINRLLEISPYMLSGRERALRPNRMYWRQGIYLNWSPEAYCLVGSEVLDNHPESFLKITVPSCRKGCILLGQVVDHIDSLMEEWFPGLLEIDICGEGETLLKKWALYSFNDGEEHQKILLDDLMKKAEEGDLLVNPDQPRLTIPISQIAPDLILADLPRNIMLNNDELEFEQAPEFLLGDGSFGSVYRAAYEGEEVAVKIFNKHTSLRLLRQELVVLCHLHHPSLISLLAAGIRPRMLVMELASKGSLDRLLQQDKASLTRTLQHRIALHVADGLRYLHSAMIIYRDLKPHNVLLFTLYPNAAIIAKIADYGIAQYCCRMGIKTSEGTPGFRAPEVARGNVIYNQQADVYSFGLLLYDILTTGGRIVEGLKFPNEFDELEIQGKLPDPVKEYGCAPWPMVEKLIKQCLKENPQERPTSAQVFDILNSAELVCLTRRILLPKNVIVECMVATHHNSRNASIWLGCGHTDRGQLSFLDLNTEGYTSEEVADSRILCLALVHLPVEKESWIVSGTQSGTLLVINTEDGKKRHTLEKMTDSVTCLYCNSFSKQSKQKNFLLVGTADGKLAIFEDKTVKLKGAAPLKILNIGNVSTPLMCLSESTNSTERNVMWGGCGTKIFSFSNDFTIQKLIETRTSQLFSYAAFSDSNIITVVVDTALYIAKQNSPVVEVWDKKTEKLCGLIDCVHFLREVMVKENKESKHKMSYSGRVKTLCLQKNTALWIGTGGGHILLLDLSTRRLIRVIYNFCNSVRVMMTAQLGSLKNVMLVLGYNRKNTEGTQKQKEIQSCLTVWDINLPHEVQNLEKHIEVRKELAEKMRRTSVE
Sequence of Tyrosine-protein kinase Yes (Homo sapiens) (P07947 2-543 limits assumed): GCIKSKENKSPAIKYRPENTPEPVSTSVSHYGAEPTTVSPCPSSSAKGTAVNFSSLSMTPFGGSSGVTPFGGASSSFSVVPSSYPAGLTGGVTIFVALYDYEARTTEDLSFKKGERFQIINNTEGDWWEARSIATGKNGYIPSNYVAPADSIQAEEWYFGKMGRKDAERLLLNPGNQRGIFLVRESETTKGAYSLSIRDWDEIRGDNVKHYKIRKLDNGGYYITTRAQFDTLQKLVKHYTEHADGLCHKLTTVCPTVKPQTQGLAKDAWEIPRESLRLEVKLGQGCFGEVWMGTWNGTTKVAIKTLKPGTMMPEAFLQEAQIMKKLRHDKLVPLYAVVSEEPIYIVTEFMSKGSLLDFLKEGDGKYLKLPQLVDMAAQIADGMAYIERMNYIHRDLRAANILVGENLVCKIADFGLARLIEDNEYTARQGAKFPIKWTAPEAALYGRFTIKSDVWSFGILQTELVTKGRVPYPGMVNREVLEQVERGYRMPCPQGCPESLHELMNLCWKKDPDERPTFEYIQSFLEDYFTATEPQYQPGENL
Sequence of Leucine-rich repeat serine/threonine-protein kinase 2 (Homo sapiens), Q5S007 [G2019S] (Q5S007 whole entry G2019S): as the sequence (Q5S007 whole entry) above, with G2019S counted along it
Sequence of Serine/threonine-protein kinase B-raf (Homo sapiens) (P15056 whole entry): as the sequence (P15056 whole entry V600E) above, with E600V counted along it

In the case of `CN1CCC(C(=O)Nc2n[nH]c3nnc(-c4ccccc4)cc23)CC1`, the inhibition in test [1] is 5.28%; in [2], 3.36%; in test [3], 3.47%; in test [4], 4.09%; in [5], 5.43%; in test [6] it was 7.26%. Besides, the inhibition worked out at 7.83% in [7]; 8.27% in test [8]; 7.58% in [9]; 16.6% in test [10]; 8.96% in [11]; 1.96% in test [12]. The inhibition in test [13] was found to be 2.54%; in [14], 1.09%; in test [15] it was 3.72%; in test [16], 3.14%; in test [17], 6.96%.

Regarding `CC1=C(C(=O)Nc2ccc3[nH]ncc3c2)C(c2ccc(F)cc2)NC(=O)N1` (stereo not drawn), the inhibition in [1] stood at 2.1%; in test [2], 2.93%; in test [3] it was 3.94%; in test [4], 2.76%; in test [5], 1.91%; in test [6], 3.64%. Besides, the inhibition in test [7] is 5.71%; in test [8], 2.81%; in test [9], 6.38%; in test [10] it was 1.97%; in [11], -2.67%; in test [12] it was 2.07%. The inhibition stood at 0.77% in [13]; 2.24% in test [14]; 5.08% in test [15]; 3.81% in test [16]; 14.8% in [17].

`CN(C)c1cc2c(Nc3ccc4nc(Cc5ccccc5)[nH]c4c3)ncnc2cn1`: the inhibition is 4.25% in test [1]; 9.2% in test [2]; 37% in test [3]; 6.34% in [4]; 12.4% in test [5]; 7.82% in [6]. Further, the inhibition is 7.35% in test [7]; 7.73% in test [8]; 11.2% in test [9]; -7.41% in test [10]; -7.27% in test [11]; 2.36% in test [12]. For the same compound, the inhibition came out at 1.94% in test [13]; 5.94% in test [14]; 7.11% in [15]; 5.3% in test [16]; 13.7% in test [17].

`CC(C)=Cc1cccc2c1/C(=N/Nc1ccc(S(N)(=O)=O)cc1)C(=O)N2`: the inhibition in test [1] was determined as 9.24%; in test [2] it was 2.28%; in test [3], 18%; in test [4], 4.6%; in test [5], 4.98%; in test [6] it was 0.07%. Further, the inhibition in test [7] is 2.13%; in test [8], 0.1%; in test [9] it was 2.83%; in [10], 3.26%; in [11], -1.14%; in test [12], -0.76%. Besides, the inhibition worked out at 0.79% in test [13]; 14.9% in [14]; 65.4% in test [15]; 17.7% in [16]; 60.9% in test [17].

Regarding `COC(=O)Nc1nc2cc(Oc3cccc(NC(=O)Nc4cc(C(F)(F)F)ccc4F)c3)ccc2[nH]1`, the inhibition in test [1] was -0.81%; in [2], 0.2%; in [3] it was 3.07%; in [4] it was 0.93%; in [5], 1.74%; in [6], -0.27%. The inhibition was 4.25% in test [7]; 0.34% in test [8]; 6.29% in test [9]; -0.45% in test [10]; 3.51% in test [12]; -0.12% in test [13]. For the same compound, the inhibition in test [14] is 0.62%; in [15] it was 1.81%; in test [16], 2.19%; in [17], 4.67%.

For `COc1ccc(-c2nn3ncccc3c2-c2ccnc(Nc3ccc(Cl)c(C(F)(F)F)c3)n2)cc1`, the inhibition in test [1] is 3.05%; in test [2], 7.39%; in test [3] it was 46.2%; in test [4], 0.91%; in test [5], -1.1%; in test [6], 3.94%. Also, the inhibition in [7] was 4.03%; in [8], 3.98%; in test [9] it was 3.99%; in test [10], -1.5%; in [11], -8.01%; in test [12], 2.17%. Further, the inhibition was found to be 0.42% in test [13]; 0.37% in test [14]; 1.12% in test [15]; 2.99% in test [16]; 3.98% in test [17].

`CS(=O)(=O)CCN(CC#N)Cc1ccc(-c2ccc3ncnc(Nc4ccc(OCc5cccc(F)c5)c(Cl)c4)c3c2)o1`: the inhibition is 2.22% in [1]; -1.67% in test [2]; 2.4% in [3]; -3.82% in [4]; -0.8% in [5]; 4.46% in test [6]. Moreover, the inhibition in [7] was 1.74%; in test [8] it was 1.42%; in test [9], 2.17%; in test [10], 0.21%; in test [11], -3.46%; in test [12], 0.21%. For the same compound, the inhibition in [13] is 0.75%; in [14] it was -6.54%; in test [15] it was -8.08%; in test [16], -3.2%; in test [17] it was -2.31%.
